Results on 17 compounds are retold here after the antibiotic and cytotoxicity screens of Wong et al. (2023).

In all, about 39,000 compounds went through this assay and about 3,300 (8.5%) were called active. Shown is part of a subset that was picked to be rich in actives.

The assay relates to HepG2. As to the kind of experiment: cytotoxicity call (relative viability < 0.9). Conditions: 10 µM.
With `C[C@@H]1CCCCO[C@@H](CN(C)Cc2ccc(C(F)(F)F)cc2)[C@@H](C)CN([C@H](C)CO)C(=O)c2cc(NC(=O)CCCN(C)C)ccc2O1`, the cytotoxicity call is “inactive”.

As for `C[C@@H]1CN([C@@H](C)CO)C(=O)c2cc(NC(=O)Nc3ccc(C(F)(F)F)cc3)ccc2O[C@@H](C)CCCCO[C@H]1CN(C)Cc1ccc(C(F)(F)F)cc1`, the cytotoxicity call is “active”. `C[C@H](CO)N1C[C@H](C)[C@@H](CN(C)Cc2ccc(-c3ccccc3)cc2)Oc2ccc(NC(=O)CCCCCC(=O)Nc3ccccc3N)cc2CC1=O`: the cytotoxicity call is “inactive”. For `C[C@]12CC3CC(N)(C1)C[C@@](C)(C3)C2` the value was “inactive”. The result for `NNC(=O)CCCCCC(=O)NO` reads “inactive”; that for `Cl.Cl.Fc1ccc(C(c2ccc(F)cc2)N2CCN(CC=Cc3ccccc3)CC2)cc1`, “inactive”; that for `Cc1noc(C)c1NC(=O)N(C)C[C@H]1Oc2ccc(NC(=O)C3CC3)cc2CC(=O)N([C@@H](C)CO)C[C@@H]1C`, “inactive”.

For the compound `O=C(C[C@H]1CC[C@@H](NC(=O)CN2CCOCC2)[C@H](CO)O1)NC1CCC1`, the cytotoxicity call is “inactive”. As for `Cc1noc(C)c1NC(=O)Nc1ccc2c(c1)C(=O)N([C@@H](C)CO)C[C@@H](C)[C@@H](CN(C)Cc1ccncc1)OCCCC[C@H](C)O2`, the cytotoxicity call was “inactive”.

As to `CC(C)Sc1n[nH]c(=O)[nH]c1=O`, the cytotoxicity call was “inactive”. For the compound `COc1ccc(S(=O)(=O)N(C)C[C@@H]2Oc3c(NC(=O)Nc4cccc5ccccc45)cccc3C(=O)N([C@@H](C)CO)C[C@H]2C)c(OC)c1`, the cytotoxicity call was “active”. Consider `COc1ccc(-c2cnc3c(c2)C(=O)N([C@@H](C)CO)C[C@@H](C)[C@H](CN(C)C(=O)Cc2ccncc2)O3)cc1`, for which the cytotoxicity call was “inactive”. The result for `C[C@@H]1CN([C@@H](C)CO)C(=O)c2cccc(NC(=O)c3nc4ccccc4s3)c2O[C@H]1CN(C)C(=O)Nc1cccc2ccccc12` reads “active”; that for `CCN1CCC[C@@H]1CN1CNC(=S)NC1`, “active”; that for `C[C@@H]1CN([C@H](C)CO)C(=O)c2cc(NS(=O)(=O)c3ccccc3)ccc2O[C@@H]1CN(C)Cc1ccc(-c2ccccc2)cc1`, “inactive”. For `O=C(O)CCCNc1n[nH]c(=O)[nH]c1=O` the value was “inactive”; for `C[C@@H]1CN([C@H](C)CO)C(=O)c2cc(Br)cnc2O[C@H]1CN(C)C(=O)Nc1ccc(F)cc1`, “inactive”.
